From the supplement of paper PMC6555819

tested on: VDR:RXRa (NR concentration 270 nM, RXRa partner concentration 90 nM); assay: PBM binding z-score (relative to random genomic background probes); higher = stronger binding; sequences stand for … in GC…GCGATTGACAGCGTAGAATGAAGG
Description: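 Protein-binding microarray (Agilent 4x180K custom design, double-stranded 60-nt probes: 5' GC cap, 34-nt variable region, 24-nt constant primer region; full probe sequence given). Purified or IVT nuclear receptor:RXRα heterodimers (3:1 NR:RXRα, mostly 270:90 nM) or homodimers were incubated for 1 h in PBS with 2% milk and no ligand, then detected with Alexa488 antibodies. Fluorescence from o1-orientation probes (~5 replicates averaged) was converted to z-scores against 500 random hg19 background probes. Variable regions are seed direct-repeat (DR0–DR5) sites, all their single-nucleotide variants and half-site ablations.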

Sequence | PBM binding z-score
AGTCAAAGTTCACTAGGTAAAGTAAGATTCAGCT | 3.34
ATCTCTAGGTAACCAAGTTCTGTGAATGCCGAAC | 0.866
ATCTCTAGGTAACCAACTTCAGTGAATGCCGAAC | 0.0615
AGCTCTAGGTAAAGTTCAGTGAAAGATCGATAGA | 1.08
CCTACTGGACCATCAGGTCATTGATATCAACGTT | 2.24
AGACTGAGGTTATTAAGATCAGGGAATTGCGGTC | 2.39
TCATATAGGTAAAGTTGAAAGTCGAACGATATGA | 0.583
ATCGAAAGGTCTAGGTGAGTATAGAGAAAGGGAA | 0.435
CGTCCAAGGTCAGAGAGGTCAGTGATTGCCGAGT | 7.23
GCTAGCAGGCCATTTGGGTCCCTCAATGACGGGC | -0.73
TCTTGCAGATCAGCAGGTTAAGAAAGCTGGCCAA | -0.0921
AGAATGAGCTTACCAAAGATCAGGGAAACGCTTG | -0.591
ACTATTAGTTGAGACGAGGGCAATCGATAGGTTG | 0.793
CTCGAAAGGTGGGTTGAGGTGAGTATACGGATAA | 0.817
TCTCGGAGGACACGAAAGCTCAGAGCTCGACATC | -0.282
CGTCCAAGGTCAATGCTAGGTCATTGAAAGCATT | 5.84
GCTGCTAGGTCAACTGATGGGCAGCTAAAGCTCG | 1.09
CCCGACAGGTGAGAAGGTAACTCAGCCTCGATTA | -0.17
ACTTACGGGTCAACGATGTTATAGCACGCGTATA | 4.93
CCTATTAGTTGACCATAAGGGCAACCCAAGCTCG | 0.972

Sequence | PBM binding z-score
CAGCCTAGGTCAGGGCTAGTATAGGAGGAACGTT | -0.00307
TGTCAAAGTTCAAAGGTAACGAAAGTATCCACAC | 5.07
CCTACTGCGCCAAAGGTCATTGATTCCAATGCTC | 4.85
TAGCCTAGGTCGTGGGCCAGTATACCACGCGAAC | -0.199
ATATGTAGGTTACATCCGGGTCCTTCAGGCTATG | 0.695
GCGACTGGGGCAAAGCAGGTTACCAGAAGGTTGG | 0.13
CCTACTGGGCCACGAAAGTTCATTGATTCAGTGA | 3.51
GCTTACGGGTCAAAGGTTATAGCATGAATAGAAT | 5.86
ATATGTAGGTTACATCCTGGTCATTCAGGCTATG | 0.956
CGAACTAGGTCATTGACAGGACAGTGATTAGTAA | 2.47
GCTATTCGTTGAAAGGGCAACCGAATGATTCTCG | 0.306
CGGCAAAGTTCAAGGTAACGTAACAGAAAGCAGC | 3.52
CCTACTGGGCCACGAAAGGTCAGTGATTCAGTGA | 1.72
CGTCCAAGGTCAGCAGGTCAGTCAAAGCGACGTG | 4.02
CCTCGGAGGACAGAAGGTCAGCGCTGTCCGCTTT | 1.22
TGAATGAGGTTATAAGAGCAGGGAACGTTGCAAA | 0.901
CATACAGGGTCAGCTAGGCCAGAATAGGGACGGC | 3.8
TGAATGAGGTAAAAGATCAGGGAACGTGGCGTCG | -0.131
TCTAGTTGGTCACGGAGGTCACACATGACGGGTA | 5.83
CCGAGTAGGTTATGGGGCATTCTGGCAACGGTGA | -0.0151
